# Screening data deposited in PubChem by several laboratories.
# Rows were chosen to be rich in hits. Some 2% of all compounds tested hit in one or more screens of this group.
# NOD2 RIPK2 PPI: NOD2-RIPK2 binding disruptors in cells, primary screen, fluorescence, CHO cells, BLA complementation. Receptor-interacting serine/threonine-protein kinase 2 (Homo sapiens), O43353. CCF4 ratio. inhibition, % at 4.98 µM. actives 0.38% (n = 360,000). AID 624267, 2012; in the data active = inhibition above about 21%
# Exocytosis inh: LAMP-1 surface exposure blockers, TALL-104 cells – cell-based, flow cytometry, MLPCN library, primary screen | TALL-104 LAMP-1 surface exposure; cells stimulated with thapsigargin and PMA | inhibition, % at 10 µM | AID 651702, 2012 | actives 0.66% (n = 360,000);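 active = inhibition above about 55%, limit read from the data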
# ABHD5 PLIN5 PPI: ABHD5-PLIN5 interaction inhibitors, primary screen, cell lysate, split luciferase complementation, luminescence; Perilipin-5 (Homo sapiens) + 1-acylglycerol-3-phosphate O-acyltransferase ABHD5 (Homo …; Split G. princeps luciferase complementation, 4 h; inhibition, % at 4 µM; actives 0.78% (n = 360,000);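 active = inhibition above the mean inhibition across every tested compound plus 3 SD, cut at about 22% in these data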
# B2AR ag: beta2AR agonists driving receptor internalization, primary screen, cell-based, FAP fluorogen, flow cytometry; actives 0.43% (n = 340,000); response, % (test concentration not listed); Am2.2-beta2AR cells; AID 504454, 2011; Beta-2 adrenergic receptor (Homo sapiens), P07550;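 active = response above a set limit, near 3 SD of response in nonfluorescent compounds, cut at about 42% in these data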
# TLR4-MyD88 BLA: inhibitors of TLR4-MyD88 association in cells, primary screen, cell-based, HeLa CL3-4, BLA complementation, FRET ratio | Toll-like receptor 4 (Homo sapiens) + Myeloid differentiation primary response protein … | HeLa CL3-4 TLR4/MyD88 BLA complementation | inhibition, % at 8.4 µM | actives 0.18% (n = 200,000) | AID 861, 2007; in the data active = inhibition above about 25%
# TLR9-MyD88 inh: inhibitors of TLR9-MyD88 association in cells, primary screen, cell-based, CHO, BLA complementation, fluorescence. Toll-like receptor 9 (Homo sapiens) + Myeloid differentiation primary response protein …. CCF4 FRET ratio. inhibition, % at 4.98 µM. actives 0.21% (n = 340,000). AID 504734, 2011;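 active = inhibition above the mean over all tested compounds plus 3 SD, cut at about 21% in these data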
# Granule exo CP1: inhibitors of lytic granule exocytosis, confirmation, TALL-104 cells, flow cytometry, Cherry Pick01; shares compounds with Exocytosis inh; LAMP-1 externalization; stimulated with PMA plus thapsigargin; inhibition, % at 10 µM; actives 11% (n = 1,500); AID 651954, 2012; in the data active = inhibition above about 60%
# Numbers stand for hits; 0 = inactive; - = no result shown.
SMILES,NOD2 RIPK2 PPI,Exocytosis inh,ABHD5 PLIN5 PPI,B2AR ag,TLR4-MyD88 BLA,TLR9-MyD88 inh,Granule exo CP1
CC(=O)O[C@H]1CC[C@@]2(C)C(=CC(=O)C3C2CC[C@@]2(C)C3C[C@H](OC(C)=O)[C@@H]2OC(C)=O)C1 (some centres undefined),0,0,0,0,-,0,-
COc1ccc(-c2ccc3c(c2)CN(c2cccc(Cl)c2)Cc2cnnn2-3)cc1,0,88,0,-,-,-,0
CN1C(=O)C(C)(C2=CCCCC2)C(=O)NC1=S (centres undefined),0,0,0,0,-,0,-
Cc1ccccc1CC(=O)N(CCN(C)C)CC1CCCN(Cc2ccccc2F)C1 (centres undefined),0,62,0,0,-,0,0
CCCN1CCc2cc(O)cc3c2[C@H]1Cc1ccc(O)c(O)c1-3,0,65,0,0,-,0,0
FC(F)(F)Oc1ccc(C2NCc3ccccc3-n3cccc32)cc1 (centres undefined),0,59,0,0,-,0,0
Cc1cccc(CNCCc2c[nH]c3ccccc23)c1,0,80,0,0,-,0,0
CCN1C[C@]2(C)CC[C@H](OC)[C@]34C2[C@H](OC(C)=O)[C@@]2(OCO[C@@]25C[C@H](OC)[C@H]2C[C@]3(O)C5[C@H]2OC)[C@@H]14,0,0,0,0,-,0,-
CCOc1ccccc1CN1C2CCC1CC(c1ccc(C)cc1)C2 (centres undefined),0,67,0,0,-,0,0
[N-]=[N+]=NC1C[C@H](n2ccc(=O)[nH]c2=O)O[C@@H]1CO (some centres undefined),0,0,0,0,0,0,-
Cn1cccc1/C=C1\C(=O)NC(=O)N(Cc2ccccc2)C1=O,0,0,0,0,-,0,-
COCCNC(=O)c1c(N)n(Cc2ccco2)c2nc3ccccc3nc12,0,0,0,0,0,0,-
O=c1[nH]c(=O)n(-c2ccc(F)cc2)c(O)c1/C=C1\C=Nc2ccccc21,0,56,0,0,-,0,0
COc1ccc2ccc(O)c(CN3CC=C(c4ccccc4)CC3)c2c1,0,92,0,0,0,0,0
CC(C)Nc1ccc(Nc2ccccc2)cc1,0,100,0,0,-,0,0
CS(=O)(=O)c1ccc(C2=C(CNC(=O)c3nccs3)[C@H]3CC[C@@H](C2)N3Cc2ccco2)cc1,0,0,0,-,-,0,-
COc1cc2c(cc1O)[C@@H]1Cc3ccc(OC)c(O)c3CN1CC2,0,0,0,0,-,0,-
COc1ccc2c(CN3CC=C(c4ccccc4)CC3)cc(=O)oc2c1,0,0,0,0,0,0,-
